tested on: Plasmodium berghei ANKA liver stage in HepG2-A16-CD81; assay: % inhibition of liver stage parasite viability (luciferase); higher = more inhibition; details: 5 µM; 48 h
Protocol: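 Single-concentration screen of the MMV Pandemic Response Box. P. falciparum NF54 asexual blood stages: pLDH assay, 72 h at 37 °C, 2 and 20 µM, n=2. Stage IV/V gametocytes (NF54): luciferase reporter (NF54-Pfs16-GFP-Luc, 48 h), ATP bioluminescence (24 h) and PrestoBlue (48 h) at 1 and 5 µM, n=1. P. berghei liver stage (luciferase in HepG2-A16-CD81, 48 h post infection) at 5 µM, n=4. All normalised to DMSO and kill controls as % inhibition.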

Row | SMILES | % inhibition of liver stage parasite viability [%]
1 | O=C(NC12CC3CC(CC(C3)C1)C2)c1cc2ccccc2[nH]1 | 11.7
2 | C[N+]1(C)CCCC(OC(=O)C(O)(c2ccccc2)c2ccccc2)C1 (stereo not drawn) | 34
3 | CC(C)Oc1cccc(NC(=O)c2ccccc2C(F)(F)F)c1 | 23.7
4 | COc1ccccc1CN[C@H]1C2CCN(CC2)[C@H]1C(c1ccccc1)c1ccccc1 | 17.8
5 | NC1(C(=O)O)CCP(=O)(O)CC1 (stereo not drawn) | 19.9
6 | Nc1c(C(=O)NCc2ccco2)c2nc3ccccc3nc2n1CCN1CCCCC1 | 28.4
7 | COC(=O)Nc1nc2ccccc2[nH]1 | 30.8
8 | C[C@H]1CC[C@]2(NC1)O[C@H]1C[C@H]3[C@@H]4CC[C@H]5C[C@@H](O)CC[C@]5(C)[C@H]4CC[C@]3(C)[C@H]1[C@@H]2C | 32
9 | CN1C(=O)C(c2ccccc2)C(=O)N(c2ccccc2)c2cc(C(F)(F)F)ccc21 (stereo not drawn) | 7.89
10 | C[C@@]1(O)[C@H](O)[C@@H](CO)O[C@H]1n1ccc2c(N)ncnc21 | 12.7
11 | CCN1CCN(Cc2nc3ccc([N+](=O)[O-])cc3c(=O)n2-c2ccccc2F)CC1 | 14.3
12 | COc1cc(C(C)(C)CCCC(C)C)cc(OC)c1OC | 21
13 | CCCCc1ccc(C(=O)O)nc1 | 19.3

From the supplement of paper PMC7801607
